These results are taken from publication PMC5540273 (PLoS ONE, 2017).

SMILES strings stand for the structures.

Among the test systems are EPHA7; EPHA8; EPHB1; EPHB2; EPHB3; EPHB4; EPHB6; ERBB2; ERBB3; ERBB4; ERN1; FER; FES.
Common to all, as to details: concentration: 1 μM, replicates: in singlicate; n = 1
For another test, the system named is T1, ERK1.
T1 construct: gene MAPK3

The next test has as its system T2, ERK2.
T2 construct: gene MAPK1

In another test the test system is T3, ERK3.
T3 construct: gene MAPK6

In the next test the test system is T4, ERK4.
T4 construct: gene MAPK4

The next test has as its system T5, ERK5.
T5 construct: gene MAPK7

A further test relates to T6, ERK8.
T6 construct: gene MAPK15

A further test concerns T7, FAK.
T7 construct: gene PTK2
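Also: KINOMEscan kinase panel screen.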

Take `CC(=O)Nc1nc2cnc(Nc3cc(NC(=O)c4cccc(C5(C#N)CC5)c4Cl)ccc3C)nc2s1`: the “%Inh” value in the test on EPHA7 is listed as 0%; with EPHA8, 55%; with EPHB1 it was 10%; in the test with EPHB2, 50%; in the test with EPHB3, 10%; with EPHB4 it was 34%. In addition, the “%Inh” value in the test on EPHB6 was 64%; in the test with ERBB2 it was 14%; in the test on ERBB3, 7%; in the test with ERBB4, 4%; in the test with ERK1, 0%; with ERK2, 14%. Moreover, the “%Inh” value in the test on ERK3 is on record as 13%; with ERK4, 0%; with ERK5 it was 3%; with ERK8 it was 0%; in the test with ERN1, 28%; in the test with FAK, 0%. For the same compound, the “%Inh” value is on record as 0% in the test on FER and 12% in the test with FES.

As for `O=C(O)C(F)(F)F.O=C(O)C(F)(F)F.O=c1[nH]ccc2nc(N[C@@H]3CCCNC3)nc(Nc3ccc(S(=O)(=O)N4CCOCC4)cc3)c12` [GSK2177277], the “%Inh” value in the test on EPHA7 is reported as 58%; with EPHA8, 39%; in the test with EPHB1, 31%; with EPHB2, 0%; in the test with EPHB3 it was 15%; in the test on EPHB4 it was 21%. The “%Inh” value in the test with EPHB6 is 30%; with ERBB2, 2%; with ERBB3 it was 45%; in the test on ERBB4, 12%; with ERK1, 59%; in the test with ERK2, 72%. Further, the “%Inh” value is 100% in the test on ERK3; 100% in the test on ERK4; 58% with ERK5; 99.2% in the test on ERK8; 60% in the test with ERN1; 86% in the test on FAK. For the same compound, the “%Inh” value in the test with FER amounted to 95.4%; with FES it was 68%.

With `Cc1ccc(C)c(NC(=O)NC2CCN(c3ccnc(Nc4ccc(F)cc4)n3)C2)c1` (centres unmarked) [GSK1379720], the “%Inh” value with EPHA7 is given as 0%; in the test on EPHA8, 0%; with EPHB1, 0%; with EPHB2 it was 16%; in the test with EPHB3, 8%; in the test on EPHB4 it was 6%. For the same compound, the “%Inh” value in the test with EPHB6 turned out to be 24%; with ERBB2, 43%; in the test on ERBB3, 11%; in the test with ERBB4, 47%; in the test with ERK1 it was 35%; in the test with ERK2, 0%. The “%Inh” value with ERK3 stood at 0%; with ERK4, 12%; in the test on ERK5, 0%; in the test with ERK8 it was 0%; in the test with ERN1 it was 3%; in the test with FAK it was 0%. The “%Inh” value in the test on FER is given as 2%; in the test on FES it was 0%.

As for `Nc1ncc(-c2ccc3nccc(-c4ccncc4)c3c2)cc1S(=O)(=O)N1CCOCC1` [GSK1627798], the “%Inh” value in the test on EPHA7 is listed as 4%; with EPHA8, 15%; in the test on EPHB1 it was 1%; in the test with EPHB2 it was 0%; with EPHB3, 3%; in the test with EPHB4 it was 3%. Further, the “%Inh” value stood at 36% in the test on EPHB6; 0% in the test on ERBB2; 0% in the test with ERBB3; 0% in the test on ERBB4; 0% in the test with ERK1; 0% with ERK2. Moreover, the “%Inh” value with ERK3 amounted to 0%; with ERK4 it was 10%; in the test on ERK5 it was 0%; in the test on ERK8, 45%; in the test with ERN1 it was 0%; in the test with FAK, 2%. For the same compound, the entries for the “%Inh” value in the test with FER and with FES were 11% and 0%, respectively.

On to `COc1ccc(-c2coc3ccc(-c4nnc(SCc5ccc(OC)c(C(F)(F)F)c5)o4)cc23)cc1`, for which the “%Inh” value is reported as 19% in the test with EPHA7; 14% in the test with EPHA8; 26% in the test with EPHB1; 24% in the test with EPHB2; 20% in the test on EPHB3; 0% in the test on EPHB4. For the same compound, the “%Inh” value with EPHB6 was determined as 16%; in the test with ERBB2 it was 19%; with ERBB3, 28%; in the test with ERBB4, 21%; in the test on ERK1, 8%; in the test with ERK2, 24%. The “%Inh” value in the test with ERK3 turned out to be 0%; in the test on ERK4 it was 3%; in the test on ERK5, 2%; in the test with ERK8, 2%; with ERN1, 44%; in the test on FAK it was 10%. Further, the figures for the “%Inh” value in the test with FER and in the test on FES were 0% and 4%, respectively.

Regarding `CC(C)(C)c1ccc2nccc(Nc3cccc(O)c3)c2c1` [GW856795], the “%Inh” value is on record as 0% with EPHA7; 56% with EPHA8; 22% in the test on EPHB1; 17% with EPHB2; 57% in the test on EPHB3; 37% with EPHB4. For the same compound, the “%Inh” value turned out to be 3% in the test with EPHB6; 88% in the test with ERBB2; 44% in the test with ERBB3; 37% with ERBB4; 0% in the test with ERK1; 0% in the test with ERK2. Moreover, the “%Inh” value came to 0% with ERK3; 0% in the test on ERK4; 0% in the test with ERK5; 0% in the test with ERK8; 66% with ERN1; 0% in the test with FAK. The “%Inh” value in the test with FER and with FES was 0% in each case.

On to `Cl.c1ccc(-c2ccc3c(Nc4ccc5[nH]ccc5c4)ccnc3c2)nc1` [GW440138], for which the “%Inh” value with EPHA7 stood at 3%; with EPHA8 it was 25%; in the test with EPHB1, 11%; in the test with EPHB2 it was 0%; with EPHB3, 1%; in the test with EPHB4, 5%. For the same compound, the “%Inh” value with EPHB6 is on record as 79%; in the test on ERBB2, 63%; with ERBB3, 50%; with ERBB4, 44%; in the test with ERK1, 8%; in the test with ERK2 it was 0%. Besides, the “%Inh” value with ERK3 came out at 0%; in the test with ERK4, 6%; in the test on ERK5 it was 0%; in the test with ERK8, 0%; with ERN1, 0%; with FAK it was 0%. Further, the “%Inh” value with FER and in the test with FES was 0% each time.

For the compound `Cc1ccc(S(=O)(=O)Nc2ccc(Nc3nccc(Nc4cccc5[nH]ncc45)n3)cc2)cc1` [GSK581271], the “%Inh” value with EPHA7 worked out at 12%; in the test on EPHA8, 30%; in the test with EPHB1 it was 29%; with EPHB2, 0%; in the test with EPHB3, 3%; in the test on EPHB4, 26%. Further, the “%Inh” value in the test with EPHB6 came to 31%; with ERBB2, 14%; in the test on ERBB3, 0%; in the test on ERBB4 it was 39%; in the test with ERK1, 0%; in the test on ERK2 it was 0%. For the same compound, the “%Inh” value in the test with ERK3 was found to be 0%; in the test on ERK4 it was 5%; in the test with ERK5, 0%; with ERK8, 28%; in the test with ERN1 it was 0%; in the test with FAK, 0%. For the same compound, the figures for the “%Inh” value in the test on FER and in the test with FES were 7% and 0%, respectively.

With `Cn1cc(-c2ccc3c(c2)CCN3C(=O)Cc2cccc(Cl)c2)c2c(N)ncnc21` [GSK2606590], the “%Inh” value in the test with EPHA7 came out at 13%; with EPHA8 it was 34%; in the test on EPHB1, 15%; with EPHB2, 0%; in the test with EPHB3, 9%; in the test on EPHB4, 8%. Besides, the “%Inh” value in the test on EPHB6 was determined as 86%; in the test with ERBB2 it was 5%; with ERBB3, 0%; in the test with ERBB4, 0%; in the test with ERK1, 0%; in the test on ERK2, 10%. Besides, the “%Inh” value turned out to be 0% in the test on ERK3; 11% in the test on ERK4; 0% in the test with ERK5; 0% in the test on ERK8; 0% in the test with ERN1; 0% in the test on FAK. Moreover, the “%Inh” value was 35% with FER and 0% in the test on FES.

Take `Cn1cc(-c2[nH]c3cc(NC(=O)[C@H](N)C4CCCCC4)cc4c3c2C=NNC4=O)cn1`: the “%Inh” value in the test on EPHA7 was 4%; in the test on EPHA8, 10%; in the test on EPHB1, 15%; in the test with EPHB2, 0%; in the test with EPHB3, 1%; with EPHB4, 0%. Also, the “%Inh” value in the test on EPHB6 was determined as 92.4%; in the test on ERBB2, 64%; with ERBB3, 77%; with ERBB4, 36%; in the test with ERK1, 33%; in the test on ERK2, 22%. Besides, the “%Inh” value with ERK3 was 0%; with ERK4 it was 6%; with ERK5 it was 27%; with ERK8 it was 55%; with ERN1 it was 21%; in the test with FAK it was 5%. The results for the “%Inh” value in the test on FER and with FES were 13% and 0%, respectively.
